Measured values taken from PMC5540273 (PLoS ONE, 2017).
Several values for one entry are separate records, joined by “and”; a condition that tells them apart may be missing. Equal entries are not always repeated. Where two headings read alike, the source gives them in different places.

What was measured:
[1] = tested on: EPHA3; conditions: concentration: 1 μM, replicates: in singlicate, n = 1
[2] = tested on: EPHA4; conditions: concentration: 1 μM, replicates: in singlicate, n = 1
[3] = tested on: EPHA5; conditions: concentration: 1 μM, replicates: in singlicate; n = 1
[4] = tested on: EPHA6; conditions: concentration: 1 μM, replicates: in singlicate, n = 1
[5] = tested on: EPHA7; conditions: concentration: 1 μM, replicates: in singlicate, n = 1
[6] = tested on: EPHA8; conditions: concentration: 1 μM, replicates: in singlicate, n = 1
[7] = tested on: EPHB1; conditions: concentration: 1 μM, replicates: in singlicate, n = 1
[8] = tested on: EPHB2; conditions: concentration: 1 μM, replicates: in singlicate; n = 1
[9] = tested on: EPHB3; conditions: concentration: 1 μM, replicates: in singlicate, n = 1
[10] = tested on: EPHB4; conditions: concentration: 1 μM, replicates: in singlicate, n = 1
[11] = tested on: EPHB6; conditions: concentration: 1 μM, replicates: in singlicate, n = 1
[12] = tested on: ERBB2; conditions: concentration: 1 μM, replicates: in singlicate, n = 1
[13] = tested on: ERBB3; conditions: concentration: 1 μM, replicates: in singlicate, n = 1
[14] = tested on: ERBB4; conditions: concentration: 1 μM, replicates: in singlicate, n = 1
[15] = tested on: T1, ERK1; conditions: concentration: 1 μM, replicates: in singlicate, n = 1
T1 construct: gene MAPK3

[16] = tested on: T2, ERK2; conditions: concentration: 1 μM, replicates: in singlicate; n = 1
T2 construct: gene MAPK1

[17] = tested on: T3, ERK3; conditions: concentration: 1 μM, replicates: in singlicate, n = 1
T3 construct: gene MAPK6

[18] = tested on: T4, ERK4; conditions: concentration: 1 μM, replicates: in singlicate, n = 1
T4 construct: gene MAPK4

[19] = tested on: T5, ERK5; conditions: concentration: 1 μM, replicates: in singlicate; n = 1
T5 construct: gene MAPK7

[20] = tested on: T6, ERK8; conditions: concentration: 1 μM, replicates: in singlicate, n = 1
T6 construct: gene MAPK15
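Also: KINOMEscan kinase panel screen.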

In the case of `[2H]C([2H])(c1cccc(C(F)(F)F)c1C)n1ccn2c(=O)nc(N3CCOCC3)cc12` [GSK2336394], the “%Inh” value [1] is reported as 0%, the “%Inh” value [2] is reported as 1% and the “%Inh” value [3] is reported as 0%. The “%Inh” value [4] was 0%, the “%Inh” value [5] was 11% and the “%Inh” value [6] was 19%. The “%Inh” value [7] was 20%, the “%Inh” value [8] was 0% and the “%Inh” value [9] was 7%. For the same compound, the “%Inh” value [10] was 8%, the “%Inh” value [11] was 11% and the “%Inh” value [12] was 20%. For the same compound, the “%Inh” value [13] was 0%, the “%Inh” value [14] was 24% and the “%Inh” value [15] was 0%. The “%Inh” value [16] was 0%, the “%Inh” value [17] was 0% and the “%Inh” value [18] was 0%. For the same compound, the “%Inh” value [19] was 0% and the “%Inh” value [20] was 0%.
In the case of `COCCNC(=O)c1ccc(-c2cc(C(=O)NC3CC3)cc(F)c2C)cc1` [GW868318], the “%Inh” value [1] is reported as 38%, the “%Inh” value [2] is reported as 21% and the “%Inh” value [3] is reported as 25%. The “%Inh” value [4] was 30%, the “%Inh” value [5] was 4% and the “%Inh” value [6] was 12%. For the same compound, the “%Inh” value [7] was 16%, the “%Inh” value [8] was 7% and the “%Inh” value [9] was 23%. For the same compound, the “%Inh” value [10] was 32%, the “%Inh” value [11] was 23% and the “%Inh” value [12] was 13%. For the same compound, the “%Inh” value [13] was 29%, the “%Inh” value [14] was 8% and the “%Inh” value [15] was 2%. For the same compound, the “%Inh” value [16] was 25%, the “%Inh” value [17] was 6% and the “%Inh” value [18] was 8%. For the same compound, the “%Inh” value [19] was 0% and the “%Inh” value [20] was 29%.
With `Cn1cc(-c2ccc3c(c2)CCN3C(=O)Cc2ccccc2Cl)c2c(N)ncnc21` [GSK2608885] the “%Inh” value [1] was 34%, the “%Inh” value [2] was 62% and the “%Inh” value [3] was 0%. For the same compound, the “%Inh” value [4] was 58%, the “%Inh” value [5] was 92% and the “%Inh” value [6] was 93.5%. The “%Inh” value [7] was 43%, the “%Inh” value [8] was 64% and the “%Inh” value [9] was 0%. The “%Inh” value [10] was 15%, the “%Inh” value [11] was 98.3% and the “%Inh” value [12] was 97.2%. For the same compound, the “%Inh” value [13] was 86%, the “%Inh” value [14] was 98.9% and the “%Inh” value [15] was 0%. For the same compound, the “%Inh” value [16] was 0%, the “%Inh” value [17] was 0% and the “%Inh” value [18] was 23%. For the same compound, the “%Inh” value [19] was 47% and the “%Inh” value [20] was 0%.
For `CC(C)Oc1ccc2c(-c3ccnc(Nc4ccc(N5CCN(C)CC5)cc4)n3)cnn2n1` [GW696155], the “%Inh” value [1] was 33%, the “%Inh” value [2] was 1% and the “%Inh” value [3] was 0%. The “%Inh” value [4] was 11%, the “%Inh” value [5] was 7% and the “%Inh” value [6] was 9%. The “%Inh” value [7] was 9%, the “%Inh” value [8] was 0% and the “%Inh” value [9] was 13%. For the same compound, the “%Inh” value [10] was 26%, the “%Inh” value [11] was 70% and the “%Inh” value [12] was 53%. For the same compound, the “%Inh” value [13] was 14%, the “%Inh” value [14] was 39% and the “%Inh” value [15] was 0%. The “%Inh” value [16] was 0%, the “%Inh” value [17] was 92.1% and the “%Inh” value [18] was 47%. For the same compound, the “%Inh” value [19] was 45% and the “%Inh” value [20] was 98%.
`COc1ccc(COc2cc(-n3cnc4ccccc43)sc2C(N)=O)cc1` [GSK1024304] was tested, and the “%Inh” value [1] was 11%, the “%Inh” value [2] was 0% and the “%Inh” value [3] was 0%. The “%Inh” value [4] was 0%, the “%Inh” value [5] was 6% and the “%Inh” value [6] was 19%. The “%Inh” value [7] was 12%, the “%Inh” value [8] was 9% and the “%Inh” value [9] was 0%. The “%Inh” value [10] was 11%, the “%Inh” value [11] was 0% and the “%Inh” value [12] was 28%. For the same compound, the “%Inh” value [13] was 0%, the “%Inh” value [14] was 24% and the “%Inh” value [15] was 5%. The “%Inh” value [16] was 0%, the “%Inh” value [17] was 15% and the “%Inh” value [18] was 13%. For the same compound, the “%Inh” value [19] was 8% and the “%Inh” value [20] was 0%.
For `Cc1cccc(-c2nc(-c3ccc(S(C)(=O)=O)cc3)sc2-c2ccncc2)c1`, the “%Inh” value [1] was 9%, the “%Inh” value [2] was 48% and the “%Inh” value [3] was 1%. The “%Inh” value [4] was 44%, the “%Inh” value [5] was 19% and the “%Inh” value [6] was 21%. The “%Inh” value [7] was 14%, the “%Inh” value [8] was 13% and the “%Inh” value [9] was 34%. For the same compound, the “%Inh” value [10] was 41%, the “%Inh” value [11] was 46% and the “%Inh” value [12] was 4%. For the same compound, the “%Inh” value [13] was 9%, the “%Inh” value [14] was 0% and the “%Inh” value [15] was 6%. The “%Inh” value [16] was 29%, the “%Inh” value [17] was 6% and the “%Inh” value [18] was 0%. For the same compound, the “%Inh” value [19] was 2% and the “%Inh” value [20] was 0%.
With `Cc1ccc(C(=O)NCC(N)=O)cc1-n1c(C)cc(OCc2ccc(F)cc2F)c(Br)c1=O` the “%Inh” value [1] was 0%, the “%Inh” value [2] was 12% and the “%Inh” value [3] was 0%. For the same compound, the “%Inh” value [4] was 27%, the “%Inh” value [5] was 18% and the “%Inh” value [6] was 15%. For the same compound, the “%Inh” value [7] was 20%, the “%Inh” value [8] was 19% and the “%Inh” value [9] was 25%. The “%Inh” value [10] was 27%, the “%Inh” value [11] was 6% and the “%Inh” value [12] was 36%. For the same compound, the “%Inh” value [13] was 0%, the “%Inh” value [14] was 0% and the “%Inh” value [15] was 6%. The “%Inh” value [16] was 0%, the “%Inh” value [17] was 0% and the “%Inh” value [18] was 0%. For the same compound, the “%Inh” value [19] was 13% and the “%Inh” value [20] was 13%.
With `Cc1cccc(-c2nc(Nc3ccc4ncsc4c3)c3ccccc3n2)n1` [GW867588] the “%Inh” value [1] was 22%, the “%Inh” value [2] was 21% and the “%Inh” value [3] was 6%. The “%Inh” value [4] was 21%, the “%Inh” value [5] was 0% and the “%Inh” value [6] was 4%. For the same compound, the “%Inh” value [7] was 30%, the “%Inh” value [8] was 0% and the “%Inh” value [9] was 22%. The “%Inh” value [10] was 0%, the “%Inh” value [11] was 0% and the “%Inh” value [12] was 6%. The “%Inh” value [13] was 21%, the “%Inh” value [14] was 25% and the “%Inh” value [15] was 0%. The “%Inh” value [16] was 2%, the “%Inh” value [17] was 0% and the “%Inh” value [18] was 0%. The “%Inh” value [19] was 0% and the “%Inh” value [20] was 0%.
In the case of `COc1ccc(Nc2nccc(N3CCC(NC(=O)Nc4cc(C)ccc4C)C3)n2)cc1` (centres unmarked) [GSK1379741], the “%Inh” value [1] is reported as 0%, the “%Inh” value [2] is reported as 12% and the “%Inh” value [3] is reported as 0%. For the same compound, the “%Inh” value [4] was 0%, the “%Inh” value [5] was 5% and the “%Inh” value [6] was 2%. For the same compound, the “%Inh” value [7] was 14%, the “%Inh” value [8] was 27% and the “%Inh” value [9] was 8%. The “%Inh” value [10] was 9%, the “%Inh” value [11] was 0% and the “%Inh” value [12] was 6%. For the same compound, the “%Inh” value [13] was 0%, the “%Inh” value [14] was 52% and the “%Inh” value [15] was 0%. For the same compound, the “%Inh” value [16] was 0%, the “%Inh” value [17] was 0% and the “%Inh” value [18] was 1%. The “%Inh” value [19] was 0% and the “%Inh” value [20] was 0%.
For `NCCNS(=O)(=O)c1ccc(-c2ccnc3[nH]ccc23)cc1` [GSK977617], the “%Inh” value ([1]; 1 µM) was 52% and 31%, the “%Inh” value ([2]; 1 µM) was 6% and 0% and the “%Inh” value [3] was 0%. For the same compound, the “%Inh” value ([4]; 1 µM) was 5% and 0%, the “%Inh” value ([5]; 1 µM) was 16% and 15% and the “%Inh” value ([6]; 1 µM) was 13% and 16%. For the same compound, the “%Inh” value ([7]; 1 µM) was 23% and 15%, the “%Inh” value [8] was 0% and the “%Inh” value ([9]; 1 µM) was 11% and 0%. For the same compound, the “%Inh” value ([10]; 1 µM) was 11% and 1%, the “%Inh” value ([11]; 1 µM) was 13% and 24% and the “%Inh” value ([12]; 1 µM) was 37% and 0%. The “%Inh” value ([13]; 1 µM) was 3% and 0%, the “%Inh” value ([14]; 1 µM) was 47% and 0% and the “%Inh” value ([15]; 1 µM) was 8% and 0%. For the same compound, the “%Inh” value [16] was 0%, the “%Inh” value ([17]; 1 µM) was 12% and 17% and the “%Inh” value ([18]; 1 µM) was 3% and 25%. For the same compound, the “%Inh” value [19] was 0% and the “%Inh” value ([20]; 1 µM) was 46% and 17%.
